# PubChem BioAssay (EPA / NIEHS)
# Calls of active or inactive are those of the source. How the source made its calls: active means hit-call score of the fitted dose curve at least 0.9, where 1 is the maximum; inactive means score below 0.9.
# Read-out: Matrix Metallopeptidase 9 (MMP9), MMP9 (gene 4318)
# Assay: BSK_KF3CT_MMP9: BioMAP Diversity Plus: KF3CT Assay for Matrix Metallopeptidase 9 (MMP9) Biomarker Activity (AID 2283074)
# Conditions: primary human keratinocytes with fibroblasts; actives raise or lower the signal
# Protocol: BSK_KF3CT is a cell-based, multiplexed-readout assay that uses keratinocytes and foreskin fibroblasts, a human skin primary cell co-culture, with measurements taken at 24 hours after chemical dosing in a 96-well plate.BSK_KF3CT_MMP9 is an assay component measured in the BSK_KF3CT assay. It measures MMP-9 antibody related to regulation of gene expression using ELISA technology.Data from the assay component BSK_KF3CT_MMP9 was analyzed into 1 assay endpoint. This assay endpoint, BSK_KF3CT_MMP9, was analyzed with bidirectional fitting relative to DMSO as the negative control and baseline of activity. Using a type of binding reporter, gain or loss-of-signal activity can be used to understand changes in the signaling as they relate to the gene MMP9. Furthermore, this assay endpoint can be referred to as a primary readout, because this assay has produced multiple assay endpoints where this one serves a signaling function. To generalize the intended target to other relatable targets, this assay endpoint is annotated to the protease intended target family, where the subfamily is matrix metalloproteinase.
# The levels of cell surface (or secreted, indicated by the prefix "s") biomarker endpoints were measured by ELISA. Overt cytotoxicity to cells in confluent adherent cultures (all systems other than the BT system) was assessed by measuring total protein levels using sulforhodamine B (SRB) staining in parallel cultures at the time of biomarker measurements, indicated as SRB endpoints. For proliferation assays for adherent cell types, individual cell types are cultured at sub-confluence and relative cell numbers quantified by SRB staining at time points optimized for each system (48 h: 3C and CASM3C systems; 72 h: BT and HDF3CGF systems; 96 h: SAg system). SRB was performed by staining cells with 0.1% SRB after fixation with 10% TCA and reading wells at 560 nm.Viability and proliferation of PBMC (T cells) was quantified by Alamar Blue reduction for the SAg and BT systems. For PBMC viability (referred to as PBMC Cytotoxicity within the assay endpoint names), cells were plated (75,000/well in a 96-well plate) and then chemical samples added for 1 h before addition of activators, SEB and TSST-1 (20 ng/mL final concentration each). Cells were incubated for 90 h. Then, Alamar Blue (20 uL/well) (Invitrogen, Cat DAL1100) was added for 6 h, and the plates were read with a fluorescence microplate reader at 546/580 nm (excitation/emission). For PBMC proliferation, cells were plated and activated as above but incubated for only 16 h prior to addition of Alamar Blue. Plates were read after 6 h.
SMILES,AC50,outcome
Oc1cccc2cccnc12,2.46 µM (active),
COP(=S)(OC)Oc1c(Cl)cc(C)cc1Cl,20 µM (active),
CCOC(=O)/C=C(C)/C=C/C[C@@H](C)CCCC(C)C,30.2 µM (active),
Cn1sc(Cl)cc1=O,,inactive
C=CC(=O)OCCCCCC(C)C,,inactive
CC(C)c1ccc(CO)cc1,,inactive
CCOP(=S)(OCC)Oc1ccc(S(C)=O)cc1 (stereo not given),,inactive
O=C(O)CCC(F)(C(F)(F)F)C(F)(F)F,,inactive
O=C(O)C(Cl)(Cl)Cl,,inactive
COc1cc(-c2ccc(N)c(OC)c2)ccc1N,,inactive
O=Cc1cccc(Oc2ccccc2)c1,,inactive
CC(C)(c1ccccc1)c1ccc(O)c(C(C)(C)c2ccccc2)c1,2.41 µM (active),
CCCCCCCCc1ccc(O)cc1,28.8 µM (active),
CC1(C)Cc2cccc(O)c2O1,,inactive
CCN1CCC2(CC1)COc1cc3c(cc12)N(C(=O)c1ccc(-c2ccc(-c4nnc(C)o4)cc2C)cc1)CC3,14.3 µM (active),
Nc1cccc2ccccc12,20 µM (active),
C=C(C)C(=O)[O][Sn]([CH2]CCC)([CH2]CCC)[CH2]CCC,0.148 µM (active),
ClC(Cl)=C(Cl)C(Cl)=C(Cl)Cl,28.9 µM (active),
CCNc1nc(NC(C)(C)C)nc(SC)n1,,inactive
ClCC(Cl)CCl,,inactive

SMILES,AC50,outcome
CC(=O)OC(c1ccccc1)C(Cl)(Cl)Cl (stereo not given),,inactive
CCSC(C)CC1CC(=O)C(C(CC)=NOC/C=C/Cl)=C(O)C1 (stereo not given),,inactive
Cc1ccccc1N,,inactive
Nc1ccc(-c2ccc(N)c(Cl)c2)cc1Cl,4.21 µM (active),
CCOP(=S)(OCC)SCCS(=O)(=O)CC,,inactive
O=C(Nc1ccc2[nH]ccc2c1)c1cc2cc(F)ccc2n1Cc1cccc(F)c1,4.6 µM (active),
OCc1ccco1,,inactive
COC[C@H](C)N(C(=O)CCl)c1c(C)csc1C,,inactive
NC(=S)Nc1ccccc1,,inactive
Oc1ccc(-c2ccccc2)cc1,,inactive
CC(C)(C)CC(C)(C)c1ccc(O)cc1,9.64 µM (active),
CC12CC1(C)C(=O)N(c1cc(Cl)cc(Cl)c1)C2=O (stereo not given),,inactive
COP(=S)(OC)Oc1cc(Cl)c(Cl)cc1Cl,,inactive
BrCCBr,,inactive
COP(=S)(OC)Oc1ccc(Sc2ccc(OP(=S)(OC)OC)cc2)cc1,10.4 µM (active),
CCOP(=S)(OCC)SCSP(=S)(OCC)OCC,,inactive
ClC1(Cl)C2(Cl)C3(Cl)C4(Cl)C(Cl)(Cl)C5(Cl)C3(Cl)C1(Cl)C5(Cl)C24Cl (stereo not given),,inactive
O=C(O)C(F)(F)C(F)(F)C(F)(F)C(F)(F)C(F)(F)C(F)(F)F,,inactive
CC(=O)C(Cl)C(=O)N(C)C (stereo not given),,inactive
NC(=O)O,,inactive
